# Source: PubChem BioAssay AID720631 (The Scripps Research Institute Molecular Screening Center, 2013)
# Some of the results follow. Calls of active or inactive are those of the source.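 Rule for the calls: active = inhibition above the mean of compounds lying within the control limits plus 3 SD (cut at about 16% in these data); inactive = the rest.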
# Molecular target: Fibrinogen beta chain (Homo sapiens) (UniProt P02675)
# Test: Tn6 displacement from DD(E) complex – biochemical, fluorescence polarization, human fibrin, Tn6 probe, confirmation (AID 720631);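 note: 0% = plate median of compound wells and 100% = inhibitor peptide control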
# Conditions: FP displacement of TRITC-Tn6 peptide from DD(E); at 8.3 µM; active compounds read high; 0% = per-plate median of test wells
# Fibrinogen beta chain (Homo sapiens), sequence (P02675 whole entry, looked up): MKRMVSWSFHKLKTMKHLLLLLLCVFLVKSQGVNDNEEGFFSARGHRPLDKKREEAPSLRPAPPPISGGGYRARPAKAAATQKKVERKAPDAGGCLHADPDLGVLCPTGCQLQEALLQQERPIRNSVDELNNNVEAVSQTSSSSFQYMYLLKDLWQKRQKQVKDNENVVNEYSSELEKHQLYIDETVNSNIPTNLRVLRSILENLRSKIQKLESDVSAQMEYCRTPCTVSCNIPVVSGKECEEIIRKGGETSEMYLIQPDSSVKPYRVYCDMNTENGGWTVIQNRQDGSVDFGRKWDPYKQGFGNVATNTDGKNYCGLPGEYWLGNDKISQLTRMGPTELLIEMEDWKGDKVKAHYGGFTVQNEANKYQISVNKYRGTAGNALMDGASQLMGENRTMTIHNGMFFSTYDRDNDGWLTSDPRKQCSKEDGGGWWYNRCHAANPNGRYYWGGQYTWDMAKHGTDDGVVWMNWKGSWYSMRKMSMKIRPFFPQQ
row,Structure (SMILES),inhibition
1,Cc1ccc(NC(=O)CN2CCc3ccccc3C2)cc1,-6.7% (inactive)
2,CONc1nc2nonc2nc1NOC,-1.66% (inactive)
3,O=c1cc(Cn2nnc(-c3ccc(Cl)cc3)n2)nc2sccn12,-6.19% (inactive)
4,O=C(NCCNc1ccccc1[N+](=O)[O-])c1ccccc1F,-1.55% (inactive)
5,Cc1cc2ccccc2n1CCNC(=O)COc1ccc2ccccc2c1,12.1% (inactive)
6,Cc1ccc(-c2nc(C)sc2CC(=O)O)cc1,1.06% (inactive)
7,Cc1nnsc1S(=O)(=O)Cc1ccccc1Cl,-10.5% (inactive)
8,CCc1cc(-c2nnc(SCC(=O)NC3CC3)n2C)cs1,2.54% (inactive)
9,COc1ccc(Nc2nc(-c3ccccc3)cs2)cc1,-0.61% (inactive)
10,CCOCC(=O)NCc1ccc2c(c1)cc(C)n2C,0.62% (inactive)
11,CCOC(=O)N1CCN(Cc2nc(N)nc(Nc3ccc(C)cc3)n2)CC1,-3.1% (inactive)
12,Cc1cc(C)c2nc(NC(=O)C3CCCO3)sc2c1 (stereo unspecified),4.35% (inactive)
13,Cc1cc2nc3c(=O)[nH]c(=O)nc-3n(C[C@H](O)[C@H](O)[C@H](O)CO)c2cc1C,12.4% (inactive)
14,CCC1C(=O)NCCN1C(=O)c1ccc2nc(Cc3ccc(OC)cc3)oc2c1 (stereo unspecified),-13.1% (inactive)
15,Cc1cc2cc(CNC(=O)c3ccc(S(=O)(=O)N4CCOCC4)cc3)ccc2[nH]1,-6.87% (inactive)
16,COc1cc(NC(=O)c2ccc(CNc3c(N4CCCC4)c(=O)c3=O)cc2)cc(OC)c1OC,-4.66% (inactive)
17,Cc1ccc(-c2nn(-c3ccccc3)cc2/C=C/C(=O)Nc2cccc(S(N)(=O)=O)c2)cc1,4.74% (inactive)
18,COc1ccc(N2C(=O)NC(NS(=O)(=O)c3ccc(Cl)cc3)(C(F)(F)F)C2=O)cc1 (stereo unspecified),1.83% (inactive)
19,O=c1[nH]n(-c2ccc([N+](=O)[O-])cc2)c(=O)c2ccccc12,12.3% (inactive)
20,O=C(Nc1cccc(-c2nc3ccccc3[nH]2)c1)c1ccc(C(=O)Nc2cccc(-c3nc4ccccc4[nH]3)c2)cc1,29.2% (active)
21,Oc1ccc(N=Cc2sc3ccccc3c2Cl)cc1,-11.2% (inactive)
22,Cc1nn(C)cc1N1C(=O)c2cccc3c(N)ccc(c23)C1=O,1.67% (inactive)
23,CCc1ccccc1NC(=S)Nc1cc(OC)c(NC(=O)C(C)C)cc1OC,-4.51% (inactive)
24,COc1ccc(Nc2nc(-c3cccnc3)nc3ccccc23)cn1,-6.63% (inactive)
25,O=C(CCl)NNc1cccc(Cl)n1,4.87% (inactive)
26,CN1c2ccc(C=O)c3c(C=O)ccc(c23)N(C)C1(C)C,-6.98% (inactive)
